In the library only some 7% were active in any assay of this set; here they are far more common.
rCAG RNA binder – binds r(CAG) RNA repeats; AID 651821; r(CAG) RNA repeat, TO-PRO-1 dye displacement fluorescence; inhibition, % at 3 µM; 370,000 tested, 1.3% active;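 active means inhibition above the plate cutoff, the mean of all test compounds on that plate plus 3 SD, cut at about 35% in these data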;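 further: higher means more dye released from RNA so lower well fluorescence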
AHR activator – activates the human aryl hydrocarbon receptor; P35869; AHR-responsive luciferase reporter cells, luminescence; activation, % at 5 µM; 320,000 tested, 2.5% active; AID 2796; in the data active means activation above about 47%
proKLK7 act – proKLK7 (human) activation, primary screen; P49862; purified proKLK7, EDANS-DABCYL substrate fluorescence; 100% is mature enzyme control, 0% vehicle; activation, % at 7 µM; 370,000 tested, 0.9% active; AID 652039;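 active means activation above the mean of all tested compounds plus 3 SD, computed per campaign excluding outliers beyond control limits, cut at about 13% in these data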
GRIN3A LBD mod – modulators (binders) of human NR3A ligand-binding domain. NR3A LBD differential scanning fluorimetry, Tm shift; 0% = protein alone, 100% = glycine-bound protein. Tm shift relative to glycine control, % at 25 µM. 340,000 tested, 2.5% active;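 active means melting temperature shift of at least 10% of the positive control shift, at one fixed dose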
ADAM10 inh – ADAM10 inhibition, QFRET primary screen; recombinant ADAM10, EDANS/DABCYL FRET peptide cleavage, 3 h; inhibition, % at 7 µM; 370,000 tested, 0.62% active; AID 720582;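 active means inhibition above a per-campaign cutoff equal to the mean of compounds falling between control-based bounds plus 3 SD, cut at about 20% in these data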
ADAM17 inh – ADAM17 inhibition, QFRET primary screen | inhibition, % at 6.95 µM | P78536 | 370,000 tested, 0.83% active | recombinant ADAM17, EDANS/DABCYL FRET peptide cleavage;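 active means inhibition above the mean of compounds lying between control limits plus 3 SD, set per campaign, cut at about 8.5% in these data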
Target sequence (P78536 215-824 limits assumed): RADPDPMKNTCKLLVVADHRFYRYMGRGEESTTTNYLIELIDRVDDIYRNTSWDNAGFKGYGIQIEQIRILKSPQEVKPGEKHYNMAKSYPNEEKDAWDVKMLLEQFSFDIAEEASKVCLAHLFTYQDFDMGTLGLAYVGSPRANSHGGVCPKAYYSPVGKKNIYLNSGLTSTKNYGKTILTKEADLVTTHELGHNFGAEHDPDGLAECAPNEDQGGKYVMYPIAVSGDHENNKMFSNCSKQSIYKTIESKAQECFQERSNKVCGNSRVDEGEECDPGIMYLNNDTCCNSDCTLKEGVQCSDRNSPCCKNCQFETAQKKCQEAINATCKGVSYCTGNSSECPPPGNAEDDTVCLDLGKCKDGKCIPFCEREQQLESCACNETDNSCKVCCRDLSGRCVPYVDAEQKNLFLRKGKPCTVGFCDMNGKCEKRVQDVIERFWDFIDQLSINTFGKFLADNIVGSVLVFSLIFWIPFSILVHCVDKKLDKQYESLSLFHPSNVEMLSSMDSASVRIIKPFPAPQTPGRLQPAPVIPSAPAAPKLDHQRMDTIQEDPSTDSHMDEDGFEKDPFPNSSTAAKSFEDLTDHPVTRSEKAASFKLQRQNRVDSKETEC
ADAM10 ctr – ADAM10 inhibition, counter-screen for ADAM17 exosite hits; 2,900 tested, 47% active; AID 743256; inhibition, % at 6.95 µM; shares compounds with ADAM17 inh; recombinant ADAM10, EDANS/DABCYL FRET peptide cleavage, 3 h;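 active means mean inhibition over the triplicate runs exceeds the activity threshold set in the earlier primary screen, cut at about 20% in these data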
ADAM17 confirm – confirmation of inhibitors of human ADAM17 | inhibition, % at 6.95 µM | recombinant ADAM17, EDANS/DABCYL QFRET peptide cleavage | 2,900 tested, 65% active | shares compounds with ADAM17 inh;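 active means mean inhibition across replicates above the hit cutoff set in the primary screen, cut at about 8.5% in these data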
Of the large screens only hits and unclear results are named; the others gave an inactive call (follow-up assays come after a bar, where shown).

COc1ccc([C@H]2CC(=O)C=C(/C=C/c3ccccc3)C2)cc1OC	ADAM17 inh 13 | ADAM10 ctr inactive | ADAM17 confirm inactive
COC(=O)[C@]12CCCCC=C1N(CCc1ccc(OC)c(OC)c1)C(=O)[C@H](CC(=O)NCc1cccc(C(F)(F)F)c1)C2	ADAM17 inh 8.8 (no result: AHR activator, GRIN3A LBD mod) | ADAM10 ctr 24.2 | ADAM17 confirm 14.9
O/N=C/c1ccc(OCc2ccccc2)c(Br)c1	none
O=c1c(O)c(-c2ccccc2)oc2cc(O)ccc12	none (no result: AHR activator, GRIN3A LBD mod)
C[C@@H]1/C=C/CC(=O)N2[C@H](CC(=O)N[C@@H]1c1ccccc1)C[C@@H](C)[C@H]2c1ccccc1	none (no result: AHR activator, GRIN3A LBD mod)
CCc1ccc(C(=O)/C=C2\Sc3ccccc3NC2=O)cc1	ADAM17 inh 8.8 | ADAM10 ctr inactive | ADAM17 confirm 11
CCOC(=O)C1=C[C@@H](C)N(S(=O)(=O)c2ccc(C)cc2)[C@H]1c1ccccc1	none (no result: AHR activator, GRIN3A LBD mod)
CNc1c(NS(=O)(=O)c2ccc(Cl)s2)c(=O)oc2ccccc12	none
COc1ccccc1N=C1SCC(=O)N1Cc1ccco1	ADAM17 inh 8.9 | ADAM10 ctr inactive | ADAM17 confirm inactive
C[C@@H]1CN([C@H](C)CO)C(=O)c2cc(NS(=O)(=O)c3ccc(F)cc3)ccc2O[C@@H]1CN(C)Cc1ccc(Cl)c(Cl)c1	GRIN3A LBD mod 13.2, ADAM17 inh 9.6 | ADAM10 ctr 39.5 | ADAM17 confirm 19.1
O=C(Cc1noc2ccccc12)NNC(=S)Nc1ccc(Cl)cc1	ADAM17 inh 12.2 | ADAM10 ctr inactive | ADAM17 confirm inactive
CN(Cc1ccc(F)cc1)C(=O)c1cccc(OCc2ccccc2)c1	ADAM17 inh 8.7 | ADAM10 ctr inactive | ADAM17 confirm 12
CC(C)(C)c1ccc(OCCC(=O)OCC(=O)NC(=O)NC2CCCC2)cc1	ADAM17 inh 17 (no result: GRIN3A LBD mod) | ADAM10 ctr 28 | ADAM17 confirm 13
O=C(Nc1ccc(Br)cc1)c1ccc(F)c(S(=O)(=O)NCc2cccs2)c1	GRIN3A LBD mod 18.4, ADAM10 inh 20.4, ADAM17 inh 9.3 | ADAM10 ctr 25.2 | ADAM17 confirm 15.8
C[C@H]1[C@@H](OC(=O)Nc2cccc(Cl)c2)CC[C@@]23CCCN2C(=O)CCC[C@@H]13	none (no result: rCAG RNA binder, AHR activator, proKLK7 act, GRIN3A LBD mod)
O=C(Nc1ccc(F)cc1)Nc1nc2ncccn2c1-c1ccc(F)cc1	none (no result: AHR activator, GRIN3A LBD mod)
COc1ccc(Cl)cc1NC(=O)CN(C)C(=O)c1n[nH]c2ccccc12	none
COC(=O)[C@]12C[C@H](CC(=O)NCCCCc3ccccc3)C(=O)N(Cc3ccccc3)C1=C[C@H](C(C)C)O[C@@H]2C1CC1	ADAM17 inh 17 (no result: AHR activator, GRIN3A LBD mod) | ADAM10 ctr 26 | ADAM17 confirm 13
Cc1ccc(S(=O)(=O)N2C[C@H]3C(=O)C[C@@H](c4ccccc4F)N(S(=O)(=O)c4ccc(C)cc4)[C@H]3C[C@H]2c2ccccc2)cc1	ADAM17 inh 10.3 (no result: AHR activator, GRIN3A LBD mod) | ADAM10 ctr inactive | ADAM17 confirm inactive
Cc1ccc(NC(=S)/N=C(\N)Nc2nc(C)c3cc(C)c(C)cc3n2)cc1C	none
COC(=O)c1ccc(CN2C(=O)C(C)N(C(=O)c3c(F)cccc3F)c3ccccc32)cc1 (centres undefined)	ADAM17 inh 11 | ADAM10 ctr inactive | ADAM17 confirm 15
COC(=O)c1cn(-c2ccc3c(c2)[C@@]2(CC(=O)N(C)C2c2ccccc2)C(=O)N3CC(C)C)nn1 (some centres undefined)	none (no result: AHR activator, GRIN3A LBD mod)
Cn1cc(S(=O)(=O)NCc2ccc3c(c2)OCO3)c(C(F)(F)F)n1	none
CN(CCOC(=O)c1cc2ccccc2o1)C1CN(Cc2cn(Cc3ccccc3C(F)(F)F)nn2)S(=O)(=O)C1 (centres undefined)	none (no result: AHR activator, GRIN3A LBD mod)
O=C(Nc1ccc(F)cc1)c1ccc(COc2ccccc2)cc1	none
O=C(O)c1[nH]c2ccccc2c1-c1ccccc1	none
O=C(Nc1ccc(Nc2ccccc2)cc1)c1ccc(Cl)c([N+](=O)[O-])c1	GRIN3A LBD mod 24.4, ADAM17 inh 8.6 | ADAM10 ctr 27.7 | ADAM17 confirm 18.4
O=C(O)Cc1csc2ccccc12	ADAM17 inh 10.0 | ADAM10 ctr inactive | ADAM17 confirm inactive
Cc1[nH]c2ccccc2c1/C=N/NC(=S)NC(C)C	none
CCC(C)NS(=O)(=O)c1ccc(S(=O)(=O)N(CC(=O)Nc2ccccc2)Cc2ccco2)cc1 (centres undefined)	ADAM17 inh 8.9 | ADAM10 ctr 20 | ADAM17 confirm 11
C[C@@]12C(=O)N(c3cccc(Cl)c3)C(=O)N1[C@H](c1ccc(Cl)cc1)[C@@H]1C(=O)N(C3CCCCC3)C(=O)[C@@H]12	ADAM17 inh 10 | ADAM10 ctr 38 | ADAM17 confirm 22
COC(=O)[C@@]12C[C@@H](CC(=O)NCc3ccccc3)C(=O)N(Cc3cccc4ccccc34)C1=CCC(C)(C)C2	ADAM17 inh 9.1 (no result: AHR activator, GRIN3A LBD mod) | ADAM10 ctr inactive | ADAM17 confirm inactive
CCCCC(=O)NC(c1ccccc1OC)c1ccc2cccnc2c1O (centres undefined)	ADAM17 inh 9.0 | ADAM10 ctr inactive | ADAM17 confirm inactive
Nc1nc2c(ncn2[C@@H]2O[C@H](C(=O)N[C@H](Cc3ccccc3)C(=O)NCCCc3ccccc3)[C@@H](O)[C@H]2O)c(=O)[nH]1	none (no result: AHR activator, GRIN3A LBD mod)
COc1ccc(C)cc1NS(=O)(=O)c1ccc2c(c1)n(C)c(=O)n2C	none
CC1(C)CC(=O)C=C(C#CC2CC2)C1	none (no result: AHR activator, GRIN3A LBD mod)
Cc1ccccc1C(=O)Nc1ccc(S(=O)(=O)N2CCOCC2)cc1	none (no result: rCAG RNA binder, proKLK7 act, ADAM10 inh, ADAM17 inh)
O=C(c1cc(F)c(F)c(F)c1F)N1CCN(C(=O)C2CCCO2)CC1 (centres undefined)	ADAM17 inh 8.7 | ADAM10 ctr inactive | ADAM17 confirm inactive
COC(=O)[C@]12C[C@H](CC(=O)NCCCCc3ccccc3)C(=O)N(Cc3ccco3)C1=C[C@H](C(C)(C)C)O[C@@H]2C	ADAM17 inh 9.3 (no result: AHR activator, GRIN3A LBD mod) | ADAM10 ctr 27 | ADAM17 confirm 15
CCOC(=O)[C@]12CCCCC/C=C\1N(CCc1ccc(Cl)cc1)C(=O)[C@H]2CC(=O)NCCc1ccccc1OC	none (no result: AHR activator, GRIN3A LBD mod)

Screening results (PubChem BioAssay)
